Several values for one entry are separate records, joined by “and”; a condition that tells them apart may be missing. Identical values can stand only once. Inconclusive results are not listed. Activity calls are given as the source filed them. The calls were made as follows, unless noted: active = hit-call score of the fitted dose curve at least 0.9, where 1 is the maximum; inconclusive = response in the unintended direction; inactive = score below 0.9.
Experiments:
[1] = read-out: X-box binding protein 1 (XBP1), XBP1 (gene 7494); assay: LTEA_HepaRG_XBP1: Life Technologies and Expression Analysis (LTEA) Assay for X-box binding protein 1 (XBP1) using HepaRG (AID 2283540; active = hit-call score of the fitted dose curve at least 0.9, where 1 is the maximum; inactive = score below 0.9); conditions: mRNA level, 48 h; actives raise or lower the signal
How it was run: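 Human HepaRG monolayers receive test chemical for 48 h across an eight-point half-log series starting at 100 uM. XBP1 mRNA gain or loss is scored against DMSO by qRT-PCR.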

[2] = LTEA_HepaRG_LDH_cytotoxicity: Cytotoxicity Assessment in the Life Technologies and Expression Analysis (LTEA) Assay (AID 2283563);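 as to AC50: LDH activity released into spent culture medium as a marker of cell death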
How it was run: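 Human HepaRG hepatic cells are treated with test chemicals for 48 h at up to 100 uM in 0.5% DMSO. Cytotoxicity is scored from medium LDH against the vehicle control.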

[3] = molecular target: Cellular tumor antigen p53 (Homo sapiens) (UniProt P04637); assay: TOX21_p53_BLA_p2_ratio: Tox21 HCT-116 p53 Agonism Beta-lactamase Assay, Ratio, Phase 2 (AID 2283592)
Cellular tumor antigen p53 (Homo sapiens), sequence (P04637 whole entry, looked up): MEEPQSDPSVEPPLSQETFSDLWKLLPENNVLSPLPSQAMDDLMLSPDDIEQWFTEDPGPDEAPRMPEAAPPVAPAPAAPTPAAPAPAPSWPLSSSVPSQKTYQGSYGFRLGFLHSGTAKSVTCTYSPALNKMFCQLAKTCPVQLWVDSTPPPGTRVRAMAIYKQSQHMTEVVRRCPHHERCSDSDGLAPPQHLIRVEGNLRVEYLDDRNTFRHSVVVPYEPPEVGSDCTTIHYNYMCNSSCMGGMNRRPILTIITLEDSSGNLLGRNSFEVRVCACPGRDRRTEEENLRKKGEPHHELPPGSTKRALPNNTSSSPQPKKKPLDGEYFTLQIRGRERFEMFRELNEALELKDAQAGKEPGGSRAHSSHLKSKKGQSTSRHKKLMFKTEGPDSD
How it was run: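 Cleaved-to-uncleaved substrate ratio (460 vs 530 nm) measured in HCT116 cells with an inducible beta-lactamase reporter linked to p53 activity. Compounds incubated 16 h at 37C before 2 h room-temperature CCF4-AM loading.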

[4] = molecular target: Cellular tumor antigen p53 (Homo sapiens) (UniProt P04637); assay: TOX21_p53_BLA_p3_ratio: Tox21 HCT-116 p53 Agonism Beta-lactamase Assay, Ratio, Phase 3 (AID 2283596)
How it was run: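 Cells were seeded at 4000/well, rested 5 h at 37C, then dosed with DMSO compound solutions (217-fold dilution) for 16 h. CCF4-AM substrate was loaded for 2 h at room temperature, and the 460/530 nm emission ratio was fitted for gain of signal versus DMSO.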

[5] = TOX21_p53_BLA_p4_viability: Viability Assessment in the Tox21 HCT-116 p53 Agonism Beta-lactamase Assay, Phase 4 (AID 2283597);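 also: hits lower the luminescence signal meaning cytotoxicity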
How it was run: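 Viability is taken as cellular ATP: after 16 h compound exposure of HCT116 cells and a 2 h room-temperature CCF4-AM substrate step, CellTiter-Glo reagent is added and luminescence is measured 30 min later.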

[6] = molecular target: Cellular tumor antigen p53 (Homo sapiens) (UniProt P04637); assay: TOX21_p53_BLA_p5_ratio: Tox21 HCT-116 p53 Agonism Beta-lactamase Assay, Ratio, Phase 5 (AID 2283599)
How it was run: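 HCT-116 p53-bla cells (4000/well) plated 5 h, dosed with compound (217-fold DMSO dilution) for 16 h at 37 C; CCF4-AM substrate 2 h at room temperature. Activity is the 460/530 nm emission ratio (405 nm excitation), fitted in gain-of-signal direction versus DMSO.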

[7] = TOX21_p53_BLA_p5_viability: Viability Assessment in the Tox21 HCT-116 p53 Agonism Beta-lactamase Assay, Phase 5 (AID 2283600)
How it was run: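 Viability is taken from cellular ATP content, measured by luciferase luminescence in the same wells after the beta-lactamase ratio read. Cells are seeded at 4000 per well and exposed to DMSO-dissolved compounds, diluted 217-fold, for 16 h.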

[8] = molecular target: Cellular tumor antigen p53 (Homo sapiens) (UniProt P04637); assay: TOX21_p53_BLA_p4_ratio: Tox21 HCT-116 p53 Agonism Beta-lactamase Assay, Ratio, Phase 4 (AID 2283601)
How it was run: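 HCT-116 p53 beta-lactamase reporter cells (4000/well) preincubated 5 h, then compound (217-fold dilution of DMSO stock) for 16 h at 37C. CCF4-AM substrate added 2 h at room temperature; 460/530 nm emission ratio fitted upward versus DMSO.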

[9] = Tanguay_ZF_120hpf_YSE_legacy: (Legacy) Oregon State University Tanguay Lab 120 Hour Post-fertilization zebrafish Assay for Yolk Sac Edema (AID 2283634);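 as to AC50: actives raise the incidence of yolk sac edema above the DMSO baseline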
How it was run: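 Readout: presence or absence of yolk sac edema at 120 hpf, fitted upward against DMSO controls. Exposure ran statically from 6 hpf in dechorionated embryos kept at 28C.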

[10] = Tanguay_ZF_120hpf_AXIS_legacy: (Legacy) Oregon State University Tanguay Lab 120 Hour Post-fertilization zebrafish Assay for Body Axis Malformation (AID 2283635);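 as to AC50: potency for an increased fraction of larvae scored with body axis malformation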
How it was run: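 Static 6–120 hpf chemical exposure of dechorionated wild-type 5D zebrafish, one per well at 28C; morphology endpoint scored binary at 120 hpf relative to DMSO control.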

[11] = Tanguay_ZF_120hpf_EYE_legacy: (Legacy) Oregon State University Tanguay Lab 120 Hour Post-fertilization zebrafish Assay for Eye Malformation (AID 2283636);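 also: binary presence or absence of eye malformation scored by brightfield in 120 hpf larvae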
How it was run: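 5D wild-type embryos, pronase-dechorionated at 4 hpf; static exposure 6–120 hpf, 28C, dark; DMSO 0.64% final; 5uM trimethyltin chloride positive control. Binary eye-defect scoring at 120 hpf; dead embryos not scored.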

[12] = Tanguay_ZF_120hpf_SNOU_legacy: (Legacy) Oregon State University Tanguay Lab 120 Hour Post-fertilization zebrafish Assay for Snout Malformation (AID 2283637)
How it was run: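 Binary brightfield scoring of snout malformation at 120 hpf. Dechorionated 5D wild-type embryos, one per well, static exposure from 6 hpf at 28C, sealed and dark; final DMSO 0.64% (vol/vol), DMSO as baseline; 5uM trimethyltin chloride positive control.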

[13] = Tanguay_ZF_120hpf_JAW_legacy: (Legacy) Oregon State University Tanguay Lab 120 Hour Post-fertilization zebrafish Assay for Jaw Malformation (AID 2283638);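 as to AC50: active means more embryos with jaw malformation than DMSO controls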
How it was run: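 Static waterborne exposure of dechorionated wild-type (Tropical 5D) zebrafish from 6 to 120 hpf at 28C, 0.64% DMSO vehicle; 5uM trimethyltin chloride served as positive control. Jaw morphology recorded as binary at 120 hpf.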

[14] = Tanguay_ZF_120hpf_OTIC_legacy: (Legacy) Oregon State University Tanguay Lab 120 Hour Post-fertilization zebrafish Assay for Otic Vesicle Malformation (AID 2283639)
How it was run: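 Binary scoring of otic vesicle defects at 120 hpf in zebrafish (Tropical 5D) held under static exposure at 28C, sealed and shaded, with final DMSO 0.64%. Embryos dying by 24 or 120 hpf excluded; fitted positively against DMSO.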

[15] = Tanguay_ZF_120hpf_PE_legacy: (Legacy) Oregon State University Tanguay Lab 120 Hour Post-fertilization zebrafish Assay for Pericardial Edema (AID 2283640);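 as to AC50: potency for increased incidence of pericardial edema versus DMSO baseline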
How it was run: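 Read-out is the presence or absence of pericardial edema at 120 hpf under brightfield, with gain of signal fitted against DMSO controls. Larvae (5D wild-type) were statically exposed at 28C with 0.64% final DMSO.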

[16] = Tanguay_ZF_120hpf_BRAI_legacy: (Legacy) Oregon State University Tanguay Lab 120 Hour Post-fertilization zebrafish Assay for Brain Malformation (AID 2283641)
How it was run: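 Brain malformation in Tropical 5D zebrafish was recorded as a binary endpoint after static compound exposure from early development to 120 hpf at 28C. Activity was analysed against DMSO as negative control.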

[17] = TOX21_p53_BLA_p2_viability: Viability Assessment in the Tox21 HCT-116 p53 Agonism Beta-lactamase Assay, Phase 2 (AID 2283591);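 also: compound exposure lasted 16 h at 37 °C; actives lower the ATP signal meaning cytotoxicity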
How it was run: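 HCT116 p53-bla cells, 4000/well, dosed after 5 h plating (217-fold dilution of DMSO stocks) and incubated 16 h at 37C. Viability taken as cellular ATP by CellTiter-Glo luminescence after 30 min RT; signal loss marks cytotoxicity.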

[18] = TOX21_p53_BLA_p3_viability: Viability Assessment in the Tox21 HCT-116 p53 Agonism Beta-lactamase Assay, Phase 3 (AID 2283593);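 also: cells exposed to compound for 16 h before reading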
How it was run: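 HCT116 cells, 4000/well, dosed 5 h after plating by pin transfer (217-fold dilution from DMSO stock) and incubated 16 h at 37C, 5% CO2. Viability read as ATP luminescence with CellTiter-Glo after 30 min at room temperature.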

[19] = Tanguay_ZF_120hpf_MORT_legacy: (Legacy) Oregon State University Tanguay Lab 120 Hour Post-fertilization zebrafish Assay for Mortality (AID 2283633)
How it was run: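 Mortality endpoint from a multiplexed whole-embryo zebrafish screen. Dechorionated wild-type embryos received compound at 6 hpf and remained under static exposure at 28C until 120 hpf, with death noted as a present/absent call.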

Measured: AC50

Cc1ccc(N=C=O)cc1N=C=O
active: [2] 33.1 µM
not listed: [17] | [18] | [19]
inactive: all other assays above

CCCCCOC(=O)c1ccccc1C(=O)OCCCCC
not listed: [3] | [6] | [7] | [16] | [18] | [19]
inactive: all other assays above

CCCCCCCCOC(=O)c1ccc(C(=O)OCCCCCCCC)c(C(=O)OCCCCCCCC)c1
not listed: [3] | [6] | [11] | [13] | [16] | [19]
inactive: all other assays above

Clc1ccccc1Cl
inactive: [1] | [2] | [9] | [10] | [11] | [12] | [13] | [14] | [15]

O=C(Oc1ccc(Br)cc1)N1CCN2CCC1CC2
active: [10] 38.3 µM | [15] 9.47 µM
not listed: [2] | [3] | [4] | [6] | [18]
inactive: all other assays above

O=C(Nc1ccccc1)c1ccccc1I
active: [1] 13.2 µM | [2] 40.5 µM | [9] 51.3 µM | [11] 10.5 µM | [12] 12.1 µM | [13] 50.4 µM | [14] 48 µM | [15] 43.5 µM

O=Cc1ccco1
not listed: [2] | [7] | [14]
inactive: all other assays above

COC(=O)Nc1nc2ccccc2[nH]1
active: [3] 10.1 µM and 7.91 µM | [4] 12.9 µM and 8.81 µM | [8] 9.43 µM and 7.88 µM | [9] 47.5 µM | [11] 46.4 µM
not listed: [6] | [7] | [17] | [18] | [19]
inactive: all other assays above

[O-][Cl+]O
not listed: [4] | [5] | [6] | [8] | [18] | [19]
inactive: all other assays above
